Many of the other results were omitted from the sample, so hits are more common in it than they were.
Methyltransferases: Primary Screen for Target Class Profiling of Small Molecule Inhibitors of Methyltransferases | purified enzyme, MTase-Glo SAH luminescence; stronger effect = lower value | calls only at 40 µM | 25,000 compounds, 3.9% hits | AID 1745853, 2022; call rule not given here
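Each enzyme was reacted with SAM and its substrate, with compounds tested once at 40 uM; SAH formed was read by MTase-Glo luminescence.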
* = called active by the depositor; i = inactive; + = active, no number. % is set by controls: 0 for no effect and ±100 for the full control effect.

SMILES	Methyltransferases
COc1ccccc1NC(=O)N1Cc2ccccc2-n2cccc2C1c1ccccc1C (stereo unspecified)	i
CCOc1ccccc1NC(=O)N1Cc2ccccc2-n2cccc2C1C (stereo unspecified)	i
CC(C)[C@@H](CN1CC[C@@](C)(c2cccc(O)c2)[C@@H](C)C1)NC(=O)[C@H]1Cc2ccc(O)cc2CN1	i
COc1ccc(C)cc1NC(=O)N1Cc2ccccc2-n2cccc2C1c1ccc(F)cc1 (stereo unspecified)	i
Oc1ccc2c(c1)C13CCCC[C@H]1[C@@H](C2)N(CC1CCC1)CC3	+
Cc1cc(NC(=O)N2Cc3ccccc3-n3cccc3C2C)ccc1Br (stereo unspecified)	i
Cc1ccc(C2c3cccn3-c3ccccc3CN2C(=O)Nc2ccc(C)cc2Cl)cc1 (stereo unspecified)	i
Cc1cccc(C2c3cccn3-c3ccccc3CN2C(=O)Nc2ccc(Br)c(C)c2)c1 (stereo unspecified)	i
Cc1c(Cl)cccc1NC(=O)N1Cc2ccccc2-n2cccc2C1c1cccs1 (stereo unspecified)	i
C[C@H]1CCC[C@H](O)CCC/C=C/c2cc(O)cc(O)c2C(=O)O1	+
CCC1c2cccn2-c2ccccc2CN1C(=O)Nc1cccc(Cl)c1 (stereo unspecified)	i
Cc1ccc(C2c3cccn3-c3ccccc3CN2C(=O)Nc2cccc(Cl)c2)cc1 (stereo unspecified)	i
CCC1CN2CCc3cc(OC)c(OC)cc3C2CC1CC1=NCCc2cc(O)c(OC)cc21 (stereo unspecified)	+
CC(C)CCNC(=O)N1Cc2ccccc2-n2cccc2C1C (stereo unspecified)	i
CCC1c2cccn2-c2ccccc2CN1C(=O)Nc1cccc(Cl)c1C (stereo unspecified)	i
CCc1ccc(C2c3cccn3-c3ccccc3CN2C(=O)Nc2ccc(OC)c(OC)c2)cc1 (stereo unspecified)	i
O=C1NC(=O)c2c1c1c3ccccc3[nH]c1c1[nH]c3ccccc3c21	+
Cc1cccc(C2c3cccn3-c3ccccc3CN2C(=O)Nc2ccc(C)c(C)c2)c1 (stereo unspecified)	i
CC(N)c1cccc(Cl)c1Cl (stereo unspecified)	+
COc1ccc(C2c3cccn3-c3ccccc3CN2C(=O)Nc2ccc(OC)cc2OC)cc1 (stereo unspecified)	i
Cc1ccccc1C1c2cccn2-c2ccccc2CN1C(=O)Nc1ccc(Br)cc1 (stereo unspecified)	i
Cc1ccc(NC(=O)N2Cc3ccccc3-n3cccc3C2c2ccc(N(C)C)cc2)cc1Cl (stereo unspecified)	i
COc1cccc(CNC(=O)N2Cc3ccccc3-n3cccc3C2c2ccccc2)c1 (stereo unspecified)	i
COc1cccc(CNC(=O)N2Cc3ccccc3-n3cccc3C2c2cccc(Cl)c2)c1 (stereo unspecified)	i
CCOC(=O)Cc1ccc(NC(=O)N2Cc3ccccc3-n3cccc3C2CC)cc1 (stereo unspecified)	i
SMILES	Methyltransferases
COc1cc(OC)c(NC(=O)N2Cc3ccccc3-n3cccc3C2c2ccccc2)cc1Cl (stereo unspecified)	i
O=C(NCc1ccccc1)N1Cc2ccccc2-n2cccc2C1c1cccs1 (stereo unspecified)	i
CC(C)C1c2cccn2-c2ccccc2CN1C(=O)Nc1ccccc1C(F)(F)F (stereo unspecified)	i
CCCN1CCc2cccc3c2[C@H]1Cc1ccc(O)c(O)c1-3	+
CCOc1ccc(C2c3cccn3-c3ccccc3CN2C(=O)NCCCOC)cc1 (stereo unspecified)	i
COc1ccc(C2c3cccn3-c3ccccc3CN2C(=O)Nc2cc(C)ccc2C)cc1 (stereo unspecified)	i
CCc1ccccc1NC(=O)N1Cc2ccccc2-n2cccc2C1c1ccccc1 (stereo unspecified)	i
CNc1ccc2oc(C[C@H]3O[C@@]4(CC[C@H]3C)O[C@H]([C@H](C)C(=O)c3ccc[nH]3)[C@H](C)C[C@H]4C)nc2c1C(=O)O	+
CCOc1ccc(C2c3cccn3-c3ccccc3CN2C(=O)Nc2ccc(C)c(Cl)c2)cc1 (stereo unspecified)	i
Cc1ccccc1NC(=O)N1Cc2ccccc2-n2cccc2C1c1ccc(F)cc1 (stereo unspecified)	i
O=c1ccc2[nH]cc(C3=CCNCC3)c2[nH]1	+
COc1cccc(CNC(=O)N2Cc3ccccc3-n3cccc3C2c2ccc(Cl)cc2)c1 (stereo unspecified)	i
[Cl-].[Cl][Pt].[NH2-].[NH2-].c1ccncc1	+
CC(C)CCNC(=O)N1Cc2ccccc2-n2cccc2C1c1ccc(F)cc1 (stereo unspecified)	i
O=C(Nc1ccccc1)N1Cc2ccccc2-n2cccc2C1c1ccccc1Cl (stereo unspecified)	i
CC1c2cccn2-c2ccccc2CN1C(=O)Nc1ccc(F)cc1 (stereo unspecified)	i
